# ± gives the standard deviation of the averaged measurements.
# System: MDA-MB-231
# Assay: kynurenine production, fold change vs DMSO IFNg/TNF control; higher = more kynurenine produced (less inhibition)
# Details: pre-treatment time: 18 h then 24 h IFNg/TNF
# Summary of the method: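 MDA-MB-231 cells were seeded in 96-well plates at 7 × 10^4/well and, 24 h later, pre-treated for 18 h with each natural product in 0.1% DMSO. They were then stimulated for 24 h at 37°C with IFNγ (1 U/ml) and TNF (6.25 ng/ml). Supernatants were treated with trichloroacetic acid and p-dimethylaminobenzaldehyde and read at 492 nm against 0–100 μM standards. Kynurenine production is expressed as fold change over cytokine-stimulated vehicle wells on the same plate and, in the first screening round, averaged across duplicate plates.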
row,Structure (SMILES),kynurenine production
1,CC1=CC[C@@H](C(C)(C)O)CC1 [(-)-α-Terpineol] (compound dose: 10 uM),0.84 ± 0.24
2,C/C=C(/C)C(=O)O[C@H]1C(C)=C[C@]23C(=O)[C@@H](C=C(COC(C)=O)[C@@H](O)[C@]12O)[C@H]1[C@@H](C[C@H]3C)C1(C)C [20-O-Acetylingenol-3-angelate] (compound dose: 10 uM),0.874 ± 0.053
3,COC(=O)[C@H]1[C@H]2C[C@@H]3c4[nH]c5cc(OC)ccc5c4CCN3C[C@H]2C[C@@H](OC(=O)c2cc(OC)c(OC)c(OC)c2)[C@@H]1OC [Reserpine] (compound dose: 10 uM),1.02 ± 0.067
4,COC(=O)C1=CO[C@@H](O[C@@H]2O[C@H](CO)[C@@H](O)[C@H](O)[C@H]2O)[C@H]2[C@@H]1C(=O)C[C@@H]2C [Verbenalin] (compound dose: 10 uM),0.834 ± 0.12

# From the supplement of paper PMC13094657
